The supplement of paper PMC7411054
Counter-ions that a name gives are not always drawn.

What was measured:
Conditions in all cases: treatment time: 24 h
[1] = tested on: A549-ACTB-RAB5A; assay: lowest phenotypically active concentration; higher = less potent
How it was run: (§1)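 Each of fifteen gene-edited A549, HepG2 and WPMY1 reporter lines, marked with BFP for segmentation and GFP and RFP/FusionRed, was treated in four wells at 0.3, 1, 3 or 9 µM for 24 h prior to live imaging. Normalisation of per-well live-cell features used solvent control wells. Deviation needed ≥3 of 4 wells beyond the 95th percentile of control Euclidean distances, and reproducibility needed a median replicate Pearson correlation above the 95th percentile of non-replicates. Both were required for phenotypic activity.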

[2] = tested on: A549-CANX-COX4; assay: as above
How it was run: as §1

[3] = tested on: A549-GM130-SQSTM1; assay: as above
How it was run: as §1

[4] = tested on: HepG2-TP53BP1-CLTA; assay: as above
How it was run: as §1

[5] = tested on: HepG2-TUBA1B-RELA; assay: as above
How it was run: as §1

[6] = tested on: A549-ACTB-RAB5A; assay: phenotypically active (imaging signature differs from DMSO and reproducible) at any of 0.3-9 uM (binary (1 = active, 0 = inactive)); higher = active
How it was run: as §1

[7] = tested on: A549-CANX-COX4; assay: as above
How it was run: as §1

[8] = tested on: A549-GM130-SQSTM1; assay: as above
How it was run: as §1

[9] = tested on: A549-TP53BP1-CLTA; assay: as above
How it was run: as §1

[10] = tested on: A549-TUBA1B-RELA; assay: as above
How it was run: as §1

[11] = tested on: HepG2-ACTB-RAB5A; assay: as above
How it was run: as §1

[12] = tested on: HepG2-CANX-COX4; assay: as above
How it was run: as §1

[13] = tested on: HepG2-GM130-SQSTM1; assay: as above
How it was run: as §1

[14] = tested on: HepG2-TP53BP1-CLTA; assay: as above
How it was run: as §1

[15] = tested on: HepG2-TUBA1B-RELA; assay: as above
How it was run: as §1

[16] = tested on: WPMY1-ACTB-RAB5A; assay: as above
How it was run: as §1

[17] = tested on: WPMY1-CANX-COX4; assay: as above
How it was run: as §1

[18] = tested on: WPMY1-GM130-SQSTM1; assay: as above
How it was run: as §1

[19] = tested on: WPMY1-TP53BP1-CLTA; assay: as above
How it was run: as §1

[20] = tested on: WPMY1-TUBA1B-RELA; assay: as above
How it was run: as §1

SMILES | lowest phenotypically active concentration [1] | lowest phenotypically active concentration [2] | lowest phenotypically active concentration [3] | lowest phenotypically active concentration [4] | lowest phenotypically active concentration [5] | phenotypically active [6] | phenotypically active [7] | phenotypically active [8] | phenotypically active [9] | phenotypically active [10] | phenotypically active [11] | phenotypically active [12] | phenotypically active [13] | phenotypically active [14] | phenotypically active [15] | phenotypically active [16] | phenotypically active [17] | phenotypically active [18] | phenotypically active [19] | phenotypically active [20]
C=CC(=O)Nc1cccc(CN2C(=O)N(c3c(Cl)c(OC)cc(OC)c3Cl)Cc3cnc(NCCCCN(CC)CC)nc32)c1 [FIIN 1 hydrochloride] | ≤ 0.3 µM | 3 µM | ≤ 0.3 µM | ≤ 0.3 µM | ≤ 0.3 µM | 1 (active) | 1 (active) | 1 (active) | 1 (active) | 1 (active) | 1 (active) | 1 (active) | 1 (active) | 1 (active) | 1 (active) | 1 (active) | 1 (active) | 1 (active) | 1 (active) | 1 (active)
CCc1cc(-c2n[nH]c(C)c2-c2ccc3c(c2)OCCO3)c(O)cc1O | 3 µM | 3 µM | 3 µM | 3 µM | 9 µM | 1 (active) | 1 (active) | 1 (active) | 1 (active) | 1 (active) | 1 (active) | 1 (active) | 1 (active) | 1 (active) | 1 (active) | 1 (active) | 1 (active) | 1 (active) | 1 (active) | 1 (active)
COCC(=O)O[C@]1(CCN(C)CCCc2nc3ccccc3[nH]2)CCc2cc(F)ccc2[C@@H]1C(C)C [mibefradil] | 3 µM | 9 µM | 3 µM | 9 µM | 3 µM | 1 (active) | 1 (active) | 1 (active) | 1 (active) | 1 (active) | 1 (active) | 1 (active) | 1 (active) | 1 (active) | 1 (active) | 1 (active) | 1 (active) | 1 (active) | 1 (active) | 1 (active)
COc1ccc2[nH]c(C(=O)c3ccccc3)cc2c1 | ≤ 0.3 µM | ≤ 0.3 µM | ≤ 0.3 µM | ≤ 0.3 µM | ≤ 0.3 µM | 1 (active) | 1 (active) | 1 (active) | 1 (active) | 1 (active) | 1 (active) | 1 (active) | 1 (active) | 1 (active) | 1 (active) | 1 (active) | 1 (active) | 1 (active) | 1 (active) | 1 (active)
CCc1cccc(CC)c1NC(=O)N1Cc2[nH]nc(NC(=O)c3ccc(N4CCN(C)CC4)cc3)c2C1 | ≤ 0.3 µM | 3 µM | 1 µM | ≤ 0.3 µM | ≤ 0.3 µM | 1 (active) | 1 (active) | 1 (active) | 1 (active) | 1 (active) | 1 (active) | 1 (active) | 1 (active) | 1 (active) | 1 (active) | 1 (active) | 1 (active) | 1 (active) | 1 (active) | 1 (active)
Nc1nc(Cl)nc2c1ncn2[C@@H]1O[C@H](CO)[C@@H](O)[C@@H]1F [clofarabine] | 1 µM | ≤ 0.3 µM | 1 µM | ≤ 0.3 µM | ≤ 0.3 µM | 1 (active) | 1 (active) | 1 (active) | 1 (active) | 1 (active) | 1 (active) | 1 (active) | 1 (active) | 1 (active) | 1 (active) | 1 (active) | 1 (active) | 1 (active) | 1 (active) | 1 (active)
Clc1ccc(N/N=C(\c2ccccc2)c2ccccn2)nc1 | 1 µM | 3 µM | ≤ 0.3 µM | ≤ 0.3 µM | ≤ 0.3 µM | 1 (active) | 1 (active) | 1 (active) | 1 (active) | 1 (active) | 1 (active) | 1 (active) | 1 (active) | 1 (active) | 1 (active) | 1 (active) | 1 (active) | 1 (active) | 1 (active) | 1 (active)
CCOC(=O)Nc1cc(-c2ccc(C)c(NS(C)(=O)=O)c2)nn2c(C)nnc12 [Bromosporine] | ≤ 0.3 µM | 1 µM | 1 µM | 1 µM | 1 µM | 1 (active) | 1 (active) | 1 (active) | 1 (active) | 1 (active) | 1 (active) | 1 (active) | 1 (active) | 1 (active) | 1 (active) | 1 (active) | 1 (active) | 1 (active) | 1 (active) | 1 (active)
Cc1noc(C)c1-c1cc(O)cc(C(O)c2ccccc2)c1 (stereo not given) | 1 µM | 9 µM | 3 µM | 3 µM | 3 µM | 1 (active) | 1 (active) | 1 (active) | 1 (active) | 1 (active) | 1 (active) | 1 (active) | 1 (active) | 1 (active) | 1 (active) | 1 (active) | 1 (active) | 1 (active) | 1 (active) | 1 (active)
C[C@@H](CN1CCC(n2c(=O)[nH]c3cc(Cl)ccc32)CC1)NC(=O)c1ccc2ccccc2c1 | 3 µM | 9 µM | 3 µM | 9 µM | 3 µM | 1 (active) | 1 (active) | 1 (active) | 1 (active) | 1 (active) | 1 (active) | 1 (active) | 1 (active) | 1 (active) | 1 (active) | 1 (active) | 1 (active) | 1 (active) | 1 (active) | 1 (active)
CCCC1(CCC)CCC2(CCN(CCCN(CC)CC)C2)CC1 [Atiprimod dihydrochloride] | ≤ 0.3 µM | 3 µM | ≤ 0.3 µM | 1 µM | ≤ 0.3 µM | 1 (active) | 1 (active) | 1 (active) | 1 (active) | 1 (active) | 1 (active) | 1 (active) | 1 (active) | 1 (active) | 1 (active) | 1 (active) | 1 (active) | 1 (active) | 1 (active) | 1 (active)
